Source: PubChem (National Center for Advancing Translational Sciences (NCATS))
CHX counter: affects cycloheximide protein synthesis inhibition readout, counter-screen; cell reporter, cycloheximide protein synthesis inhibition counterscreen; max response, %; 300,000 compounds, 12% hits; AID 2314; in the data active = max response mostly above about 13%, no sharp cut-off; inactive = mostly below about 14%; also: read at 38.3 µM for the half of the compounds with a filed dose
LmPK inh: blocks Leishmania mexicana pyruvate kinase activity. Potency, µM (titrated, usually from 57.5 µM), hits mostly inhibitors. Q27686. AID 1721. purified LmPK, Kinase-Glo ATP luminescence, 1 h. 290,000 compounds, 0.37% hits
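Pyruvate kinase activity monitored as ATP production (luciferase luminescence). Conditions: 0.1 nM enzyme, 0.5 mM PEP, 0.1 mM ADP, 1 h, RT; normalized against uninhibited and no-enzyme wells.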
Shiga toxin inh: Shiga toxin inhibition; Vero cells, Shiga toxin protein synthesis inhibition reporter; 290,000 compounds, 9.2% hits; inhibition, % at 38.7 µM; AID 2315; in the data active = inhibition mostly above about 28%, no sharp cut-off; inactive = mostly below about 43%
RE007 growth inh: less growth of the S. pombe RE007 Vpr strain | 360,000 compounds, 0.21% hits | S. pombe RE007 Vpr strain, BacTiter-Glo ATP luminescence, 24 h | Potency, µM (titrated, usually from 92.2 µM), most hits filed as inhibitors | AID 651644; active = well fitted falling curve with a large enough effect; inconclusive = small, poorly fitted or top-dose-only effect; inactive = no such curve, though single readings can be large or run the other way; also: nearly all actives have a fitted effect of over 50% in size
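Fission yeast RE007 carrying one integrated HIV-1 vpr copy, seeded at OD 0.01 in PMG+AL medium with 23 nL pinned compound. Grown 24 h at 30 degrees; viability read by BacTiter-Glo luminescence after 5 min.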
Tb PYK inh: inhibitors of Trypanosoma brucei pyruvate kinase; TbPYK enzyme, Kinase-Glo Plus ATP luminescence, 45 min; Potency, µM (series often up to 76.8 µM), usual class: inhibitors; AID 624173; 410,000 compounds, 0.12% hits; Q57TT1; also: nearly all actives have a fitted effect of over 50% in size
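Luminescence from Kinase-Glo Plus, added after a 45-minute room-temperature reaction, served as the end-point read-out. The enzyme and substrate were preincubated with compound before ADP (130 uM final) initiated turnover. Concentration-effect curves came from normalized qHTS data.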
Giardia FBPA inh: Giardia lamblia aldolase inhibition | A8B2U2 | purified Giardia FBPA | Potency, µM (doses to about 59.6 µM), actives largely listed as inhibitors | 290,000 compounds, 0.71% hits | AID 2451; also: nearly all actives have a fitted effect of over 55% in size
Target sequence (A8B2U2 whole entry, looked up): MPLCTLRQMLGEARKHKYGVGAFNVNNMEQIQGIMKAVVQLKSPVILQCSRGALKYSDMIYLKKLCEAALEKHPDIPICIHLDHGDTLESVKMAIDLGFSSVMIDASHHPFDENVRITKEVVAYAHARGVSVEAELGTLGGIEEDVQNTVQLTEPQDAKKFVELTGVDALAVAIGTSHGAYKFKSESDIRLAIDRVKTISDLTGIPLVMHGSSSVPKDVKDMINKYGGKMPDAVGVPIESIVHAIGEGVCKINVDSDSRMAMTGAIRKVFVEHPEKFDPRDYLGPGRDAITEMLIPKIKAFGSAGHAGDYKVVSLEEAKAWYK
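Giardia FBPA (40 nM reagent) was preincubated 10 min at RT with compound (up to 57.5 uM final), then substrate plus GAPDH/TPI/NAD/arsenate coupling system with diaphorase/resazurin was added; resorufin fluorescence (525/598 nm) was read after 20 min.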
Large screens that a line does not name were inactive. Many of the other results were omitted from the sample, so hits are more common in it than they were. Unless noted, calls follow the shape of the dose curve; as a rule, active = well fitted curve in the direction sought with a large enough effect; inconclusive = small, poorly fitted or top-dose-only effect, or another doubt; inactive = no such curve, though single readings can be large; an effect the other way counts as inactive or inconclusive.

Nc1c(C(=O)Nc2ccc(OC(F)(F)F)cc2)nnn1Cc1ccccc1	none (no result: CHX counter, LmPK inh, Shiga toxin inh, RE007 growth inh, Giardia FBPA inh)
CC(=O)Nc1ccc(-c2csc(N/N=C(/C)c3ccccc3)n2)cc1	none
CCCCCC(=O)c1ccc(O)cc1O	CHX counter 32.1, Shiga toxin inh 49.4
COc1ccc(/C=N/Nc2nonc2N)c(OC)c1	none
Cc1c(C(N)=O)sc2nc(-c3ccccc3)cn12	CHX counter 36.4, Shiga toxin inh 86.7
O=C(COC(=O)c1ccccc1Br)NCc1cccs1	none (no result: CHX counter, LmPK inh, Shiga toxin inh, Giardia FBPA inh)
CC(/C=N/NC(=O)CSc1nc(C)cc(C)n1)=C\c1ccccc1	none
Cc1cc(C)c(C)c(S(=O)(=O)NCc2ccc(C(=O)N3CCCC3)cc2)c1C	none
O=C(c1ccc([N+](=O)[O-])cc1Cl)N1CCN(c2ccccn2)CC1	none
CC(/C=N/NC(=O)C(O)c1ccccc1)=C\c1ccccc1 (configuration not stated)	CHX counter 14, Shiga toxin inh 45
Clc1c(-c2ccccc2)nnn1-c1ccccc1	CHX counter 55.9, Shiga toxin inh 105.3
CCCc1ccc(OCCNC(C)=O)cc1	none
CC1CCc2nc(NC(=O)C3CCCO3)sc2C1 (configuration not stated)	CHX counter 24, Shiga toxin inh 55, Giardia FBPA inh inconclusive
COc1cc(/C=N\NC(=O)CN2CCOCC2)ccc1OCC(=O)Nc1ccc(C)c(C)c1	CHX counter 14, Shiga toxin inh 35
Cc1ccc2nc(-c3cccc(NC(=O)c4ccco4)c3)[nH]c2c1	CHX counter 50, LmPK inh inconclusive, Shiga toxin inh 43
O=S(=O)(c1cccc(-c2nc3ccccc3s2)c1)N1CCCC1	CHX counter 36
O=C(NCCc1ccc(F)cc1)Nc1ccccc1	CHX counter 30, Shiga toxin inh 31
CNC(=S)NNC(=O)c1ccc(C(C)(C)C)cc1	CHX counter 17
Cc1ccc(CNC(=O)CCc2c(C)c3cc4c(C)coc4cc3oc2=O)cc1	none (no result: CHX counter, LmPK inh, Shiga toxin inh, RE007 growth inh, Giardia FBPA inh)
O=C(c1ccccc1)c1cccc(NC(=O)c2ccc(Br)o2)c1	CHX counter 39, RE007 growth inh inconclusive
Cc1c(-c2nc(N)nc(Nc3ccccc3F)n2)oc2ccccc12	CHX counter 57, Shiga toxin inh 187
CCOC(=O)C1=C(C)N=C2SCCC(=O)N2C1c1ccc(OCc2ccccc2)cc1 (configuration not stated)	none (no result: CHX counter, LmPK inh, Shiga toxin inh, RE007 growth inh, Giardia FBPA inh)
COc1ccc(-n2cnc3cc(NCc4ccccn4)ccc32)cc1	none
COc1ccc(C(=O)c2cn(Cc3ccc(F)cc3)c3c(F)cc(F)cc3c2=O)cc1	none (no result: CHX counter, LmPK inh, Shiga toxin inh, RE007 growth inh, Giardia FBPA inh)
N=c1oc2ccccc2cc1-c1nc(-c2ccccc2)cs1	CHX counter 42, Shiga toxin inh 45
Cc1ccc(CSc2nc3cccnc3n2Cc2nc(-c3ccccc3F)oc2C)cc1	none (no result: CHX counter, LmPK inh, Shiga toxin inh, RE007 growth inh, Giardia FBPA inh)
CC1CCN(CCOc2ccc(OCc3ccccc3)cc2)CC1	CHX counter 39, Shiga toxin inh 54
OC[C@@H]1OC(O)[C@@H](O)[C@H](O)[C@@H]1O (some centres not stated)	none (no result: LmPK inh, RE007 growth inh, Tb PYK inh)
COc1ccccc1N1CCN(/N=C/c2cc([N+](=O)[O-])ccc2Cl)CC1	none
CC(C)(C)OC(=O)NCC12C=CC(O1)C1C(=O)N(Cc3ccccc3)C(=O)C12 (configuration not stated)	RE007 growth inh 45µM
CCCOC1CCCN(C(=O)c2ccc3oc(C(C)C)nc3c2)C1 (configuration not stated)	CHX counter 38.4, Shiga toxin inh 94.0 (no result: Giardia FBPA inh)
c1ccc(C[n+]2csc3ccccc32)cc1	Shiga toxin inh 109, Tb PYK inh inconclusive
CC(=O)c1cccc(NC(=O)Cn2nc(C)n3cccc3c2=O)c1	none (no result: CHX counter, LmPK inh, Shiga toxin inh, RE007 growth inh, Giardia FBPA inh)
O=C(NCc1ccccn1)C(=O)Nc1ccccc1	CHX counter 23, Shiga toxin inh 67
Cc1ccc(CNc2ccc(N3CCOCC3)cc2)s1	CHX counter 48, Shiga toxin inh 93
COc1cccc(CNC(=O)CN2C(=O)CCn3nc(-c4cn(C)c5ccccc45)cc32)c1OC	none (no result: CHX counter, LmPK inh, Shiga toxin inh, RE007 growth inh, Giardia FBPA inh)
CCC1=C2CC[C@H]3C(=O)N(CC(=O)OC)C(=O)[C@H]3[C@H]2[C@@]2(Cc3ccccc3)C(=NCCOC)OC(=O)N2C1=O	none (no result: CHX counter, LmPK inh, Shiga toxin inh, RE007 growth inh, Tb PYK inh)
CCn1nnnc1SCC(=O)Nc1ccc2c(c1)OCO2	Shiga toxin inh 45
CCOC(=O)N1CCN(C(=O)c2cc3c(s2)-c2c(C)cccc2OC3)CC1	none
CCN1C(=O)/C(=C/c2ccc3c(c2)CCN3CCCCl)C(=O)NC1=S	RE007 growth inh inconclusive, Tb PYK inh inconclusive
CC(=O)Nc1ccc(N(C(=O)c2ccco2)C(C(=O)NC2CCCCC2)c2ccccc2)cc1 (configuration not stated)	CHX counter 12, Shiga toxin inh 35
O=C(Nc1ccc2c(c1)CCCN2C(=O)c1cccs1)c1ccccc1	CHX counter 36, Shiga toxin inh 36
